Results taken from PubChem BioAssay (NCATS).
Several values for one entry are separate records, joined by “and”; a condition that tells them apart may be missing. Identical values can stand only once. Results filed as inconclusive are left out. Activity calls are given as the source filed them. Calls follow the shape of the dose curve; as a rule, active = well fitted curve in the direction sought with a large enough effect; inconclusive = small, poorly fitted or top-dose-only effect, or another doubt; inactive = no such curve, though single readings can be large; an effect the other way counts as inactive or inconclusive.

Tested on: not listed separately
Assay: Inducers of the Endoplasmic Reticulum Stress Response (ERSR) in human glioma: Validation (AID 504836); also: 0% is about no effect
Details: human glioma cells, ER stress response reporter; series mostly up to 38.3 µM; activation: at the top concentration
Outline: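 Stably transfected U87-MG glioma cells carrying a GRP78-based luciferase sensor; 16 h compound incubation. Luminescence end-point read 10 min after Bright-Glo addition at room temperature.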

| SMILES | Potency | activation |
| --- | --- | --- |
| CC(C)(C)NCC(O)c1ccc(O)c(CO)c1 (stereo not given) | inactive |  |
| CC(C)C[C@H](NC(=O)[C@@H](O)[C@H](N)Cc1ccccc1)C(=O)O |  | -3.86% (inactive) |
| CCN1CCc2nc(N)oc2CC1 |  | 1.34% (inactive) |
| CCn1cc(C(=O)O)c(=O)c2cc3c(cc21)OCO3 |  | -4.47% (inactive) |
| Cc1cccc(-c2[nH]c(C(C)(C)C)nc2-c2ccc3nccnc3c2)n1 |  | -4.45% (inactive) |
| CCc1c(C)[nH]c2c1C(=O)C(CN1CCOCC1)CC2 (stereo not given) |  | 0.223% (inactive) |
| COc1cc2nc(N3CCCN(C)CC3)nc(NC3CCN(Cc4ccccc4)CC3)c2cc1OC |  | -9.85% (inactive) |
| CCN(CC)CCn1c(=O)c(Cc2ccc(OC)cc2)nc2ccccc21 |  | -3.81% (inactive) |
| C[N+]1(C)C2CC(OC(=O)[C@H](CO)c3ccccc3)CC1C1OC12 (stereo not given in full) | inactive |  |
| CN1C(=O)CC[C@H]1c1cccnc1 |  | -2.7% (inactive) |
| NCCS |  | -1% (inactive) |
| CCN(CC)CCNC(=O)c1ccc(NC(C)=O)cc1 |  | 6.94% (inactive) |
| CS(=O)(=O)Nc1ccc([N+](=O)[O-])cc1Oc1ccccc1 |  | -1.89% (inactive) |
| CC(C)c1ccc2c(c1)c(SC(C)(C)C)c(CC(C)(C)C(=O)O)n2Cc1ccc(Cl)cc1 |  | 2.72% (inactive) |
| CCOC(=O)C(C)Oc1cccc2c(=O)n(CC(=O)Nc3ccc4c(c3)OCCO4)ccc12 (stereo not given) |  | -3.02% (inactive) |

Target: Ubiquitin carboxyl-terminal hydrolase 1 (Homo sapiens) (UniProt O94782)
Sequence (O94782 whole entry, looked up): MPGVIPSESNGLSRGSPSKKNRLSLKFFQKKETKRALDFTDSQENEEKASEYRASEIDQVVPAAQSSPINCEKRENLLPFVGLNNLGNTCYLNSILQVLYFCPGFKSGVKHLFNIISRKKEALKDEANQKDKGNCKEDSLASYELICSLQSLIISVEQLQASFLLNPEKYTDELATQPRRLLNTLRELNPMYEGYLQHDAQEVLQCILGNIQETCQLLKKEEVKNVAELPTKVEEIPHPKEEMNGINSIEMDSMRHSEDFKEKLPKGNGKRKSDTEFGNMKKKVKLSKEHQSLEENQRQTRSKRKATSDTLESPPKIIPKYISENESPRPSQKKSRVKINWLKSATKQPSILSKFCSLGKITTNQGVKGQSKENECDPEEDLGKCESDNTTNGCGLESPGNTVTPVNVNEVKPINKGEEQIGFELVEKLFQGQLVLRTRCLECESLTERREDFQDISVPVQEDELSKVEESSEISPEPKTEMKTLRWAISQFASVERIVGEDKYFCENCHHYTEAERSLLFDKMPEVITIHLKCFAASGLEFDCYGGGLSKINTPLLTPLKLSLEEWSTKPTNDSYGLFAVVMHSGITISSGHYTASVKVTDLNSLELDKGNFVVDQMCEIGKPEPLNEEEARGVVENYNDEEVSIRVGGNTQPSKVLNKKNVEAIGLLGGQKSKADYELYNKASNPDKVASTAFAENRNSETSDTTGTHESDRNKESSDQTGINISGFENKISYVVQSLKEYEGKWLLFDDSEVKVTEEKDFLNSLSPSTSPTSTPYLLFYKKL
Assay: Inhibitors of USP1/UAF1: Pilot qHTS (AID 504865); also: nearly all actives have a fitted effect of over 35% in size; also: potency is read from the fitted curve at half-maximal effect;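 as to activity change, negative = inhibition: rhodamine fluorescence freed from ubiquitin-rhodamine substrate followed over time; top concentration of the series differs between compounds; % is scaled to controls: 0 for no effect and ±100 for the full control effect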
Details: purified USP1/UAF1, Ub-rhodamine cleavage fluorescence; series mostly up to 114 µM; activity change, negative = inhibition: at the top concentration
Outline: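 USP1/UAF1 complex at 1 nM preincubated 15 min at room temperature with compound, then Ub-Rho substrate added at 150 nM final. Fluorescence (480/540 nm) read kinetically in 50 mM HEPES pH 7.8, 0.5 mM EDTA, 1 mM TCEP, 0.1 mg/ml BSA, 0.01% Tween-20.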

| SMILES | activity change, negative = inhibition | Potency |
| --- | --- | --- |
| CCC(=O)OC1CCC2C3CCC4=CC(=O)CC[C@@]4(C)C3CC[C@]12C (stereo not given in full) | -6.26% [at 54.9 µM] (inactive) |  |
| CN(C)[C@@H]1C(=O)C(C(N)=O)=C(O)[C@@]2(O)C(=O)C3=C(O)c4c(O)cccc4[C@@](C)(O)[C@H]3[C@H](O)[C@@H]12 | -14.7% (inactive) |  |
| NC1=NC(=O)N2CC12 (stereo not given) | -0.595% (inactive) |  |
| O=[N+]([O-])c1ccc([As](=O)(O)O)cc1 | 3.65% (inactive) |  |
| CCCN1CCO[C@@H]2c3cc(O)ccc3OC[C@@H]21 | 8.83% (inactive) |  |
| C1CCC(NC2CCCCC2)CC1 | -7.47% (inactive) |  |
| COC(=O)c1cncn1C(C)c1ccccc1 (stereo not given) | 1.77% (inactive) |  |
| CC(=O)OCC1=C(C(=O)O)N2C(=O)[C@@H](N)[C@@H]2SC1 | 1.5% [at 54.9 µM] (inactive) |  |
| CCCCCCCCCC(CC)c1ccc(S(=O)(=O)O)cc1 (stereo not given) |  | 79.4 µM (active) |
| O=C1C(I)=CC(=C(c2cc(I)c(O)c(I)c2)c2ccccc2C(=O)O)C=C1I |  | 25.1 µM (active) |
| CC(=O)[O][Hg][c]1ccccc1 |  | 50.1 µM (active) |
| O=C(O)COc1ccccc1 | 1.72% (inactive) |  |
| Cc1ccc(Cl)c(O)c1 | 0.384% (inactive) |  |
| CCOC(=O)c1cncn1[C@H](C)c1ccccc1 | -4.65% (inactive) |  |
| CCCCCCCCCCCCCCCC[N+](C)(C)C |  | 22.4 µM (active) and 31.6 µM (active) |
| O=C(O)C(Cl)Cl | -0.634% (inactive) |  |
| C[C@]12CCC(=O)C(O)=C1CC[C@@H]1[C@H]3CCC(=O)[C@@]3(C)CC[C@@H]12 | -9.96% (inactive) |  |
| O=C(O)CCCOc1ccc(Cl)cc1Cl | -4.97% (inactive) |  |
| Cc1cc(O)ccc1Cl | -4.14% (inactive) |  |
| C#CC1(O)CCC2C3CCC4=CC(=O)CCC4(C)C3CCC21C (stereo not given) |  | 50.1 µM (active) |
